# CSC inhib: cancer stem cell inhibition | inhibition, % at 7.5 µM | cancer stem cell-like cells viability, luminescence | hit rate 1.1% among 300,000; in the data active = inhibition above about 75%; tested in HMLE shEcad cells
# Beta cell apopt: beta cell apoptosis inhibition; protection from apoptosis, % (concentration not given with the values); INS-1E cytokine-induced death, ATP luminescence, 48 h; percent of positive-control rescue, neutral wells zero; hit rate 0.8% among 300,000;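 active = Every replicate reaches about 75%, or at least half do and their mean reaches it too, limit read from the data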;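 also: higher means more ATP so stronger rescue from cytokine killing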
# Mdm2 MdmX PPI: human Mdm2/MdmX binding inhibition; O15151+Q00987; SaOS-2 split-luciferase Mdm2/MdmX complementation, luminescence; inhibition, % at 8 µM; hit rate 3% among 330,000; AID 485346;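 active = inhibition of at least 50% at 8 µM in the primary screen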
# Target sequence (O15151 whole entry, looked up): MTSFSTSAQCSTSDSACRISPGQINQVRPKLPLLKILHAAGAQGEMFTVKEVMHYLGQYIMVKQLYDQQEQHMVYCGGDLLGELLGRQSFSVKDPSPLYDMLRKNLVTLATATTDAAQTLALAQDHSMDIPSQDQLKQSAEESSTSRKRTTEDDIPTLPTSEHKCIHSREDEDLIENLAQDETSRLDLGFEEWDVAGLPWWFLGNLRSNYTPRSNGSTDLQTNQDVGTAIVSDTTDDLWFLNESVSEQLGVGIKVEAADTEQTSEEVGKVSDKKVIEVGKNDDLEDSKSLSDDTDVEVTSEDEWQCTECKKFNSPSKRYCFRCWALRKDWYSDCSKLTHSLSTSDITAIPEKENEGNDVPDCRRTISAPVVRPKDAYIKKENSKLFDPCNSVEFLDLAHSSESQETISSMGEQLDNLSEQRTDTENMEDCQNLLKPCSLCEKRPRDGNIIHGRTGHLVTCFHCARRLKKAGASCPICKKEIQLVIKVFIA
# Target sequence (Q00987 whole entry, looked up): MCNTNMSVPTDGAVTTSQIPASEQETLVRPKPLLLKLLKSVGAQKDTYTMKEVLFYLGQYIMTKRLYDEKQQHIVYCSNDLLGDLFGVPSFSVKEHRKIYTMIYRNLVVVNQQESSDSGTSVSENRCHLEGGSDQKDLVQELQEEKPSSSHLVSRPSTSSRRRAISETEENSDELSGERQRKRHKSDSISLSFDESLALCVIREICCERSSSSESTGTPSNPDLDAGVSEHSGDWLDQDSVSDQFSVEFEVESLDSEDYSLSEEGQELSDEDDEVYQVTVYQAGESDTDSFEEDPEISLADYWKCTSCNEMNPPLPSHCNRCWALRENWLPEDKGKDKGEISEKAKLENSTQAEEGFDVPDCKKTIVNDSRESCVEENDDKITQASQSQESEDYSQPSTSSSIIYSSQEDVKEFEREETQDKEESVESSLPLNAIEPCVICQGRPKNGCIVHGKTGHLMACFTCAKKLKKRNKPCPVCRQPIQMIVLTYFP
# Gli-Sufu antag: antagonists of Gli-Sufu signaling; Sufu-KO-LIGHT fibroblasts, Gli luciferase reporter luminescence; inhibition, % at 5 µM; hit rate 0.74% among 340,000;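 active = inhibition above about 55%, limit read from the data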
# Shn3 inh set2: inhibitors of Schnurri-3 3'UTR reporter in osteoblasts | Clone20 osteoblast Shn3 3'UTR firefly luciferase, 24 h | hit rate 0.52% among 360,000 | inhibition, % at 12.5 µM | AID 588674;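 active = mean inhibition of at least 75% with every replicate also reaching 75%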
# PAX8 inh HTS: lowers PAX8-driven luciferase in RMG-I cells; RMG-I TPO-luciferase reporter, SteadyGlo, 24 h; inhibition, % at 12.6 µM; hit rate 1.2% among 360,000; AID 652154;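 active = mean replicate inhibition at least 60% with every replicate also reaching 60%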;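 also: luciferase light reporting Pax8 driven TPO promoter activity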
# Mdm2 MdmX conf: confirmation of human Mdm2/MdmX interaction inhibitors. shares compounds with Mdm2 MdmX PPI. Mdm2-MdmX binding, luminescent assay. inhibition, % at 8 µM. hit rate 55% among 10,000. AID 489028; in the data active = inhibition above about 40%
# Full FLuc ctr: inhibits full-length luciferase, flagging false Mdm2/MdmX hits | hit rate 77% among 6,200 | AID 504607 | SaOS-2 full-length luciferase counterscreen, luminescence | inhibition, % at 8 µM | shares compounds with Mdm2 MdmX PPI;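 active = mean inhibition at 8 µM reaching about 37%, which flags the compound as non-specific, limit read from the data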;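 also: p53-null SaOS-2 cells with luciferase driven by a doxycycline-inducible promoter; compound on cells about two nights before reading with doxycycline added after day one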
# Hits are given with their value; i = inactive; ? = inconclusive; nt = no result shown. Sampled rows, rich in hits. Any-hit rate of the full collection: about 4%.
SMILES,CSC inhib,Beta cell apopt,Mdm2 MdmX PPI,Gli-Sufu antag,Shn3 inh set2,PAX8 inh HTS,Mdm2 MdmX conf,others
CCc1ccc(NC(=O)c2ccc3c(c2)C(=O)N(CCOC)C3Nc2ccc(CC)cc2)cc1 (stereo not given),i,i,81.3,i,i,i,40.0,Full FLuc ctr=99.5
CC1CCCCN1C(=O)CSc1nc(C2CC2)nc2c1cnn2-c1ccccc1 (stereo not given),nt,nt,54,i,i,nt,i,
Oc1ccc(CN2CCN(Cc3ccccc3)CC2)c2cccnc12,i,i,i,i,i,i,nt,
CCCNC(=O)c1ccc2snnc2c1,i,i,i,i,i,nt,nt,
Cc1cccc(NCc2ccc(O)c3ncccc23)c1,i,i,76.7,i,i,78.8,74.2,Full FLuc ctr=43.0
Cc1cccc(S(=O)(=O)N2C[C@@H]3[C@H](c4ccccc42)[C@H](CO)N3Cc2ccc3c(c2)OCO3)c1,nt,nt,nt,nt,nt,i,nt,
O=C(c1cnccn1)N1CC(=O)N2[C@H](C1)[C@H](c1ccc(C#CCc3ccccc3)cc1)[C@@H]2CO,nt,nt,nt,nt,nt,i,nt,
O=C(NCC[C@H]1CC[C@@H](NC(=O)c2cnccn2)[C@@H](CO)O1)Nc1ccc(F)cc1,nt,nt,nt,nt,nt,i,nt,
Cc1ccc(C(=O)O/N=C(\N)c2ccc(C(F)(F)F)cn2)cc1,nt,nt,57,i,i,i,i,
Cc1cc(C)c(C(N)=O)c(SCC(=O)c2cc(C)c(C)cc2C)n1,i,i,i,i,i,i,nt,
Cc1cc2oc(C(=O)NCc3ccc(S(N)(=O)=O)cc3)c(C)c2cc1C,i,i,i,i,i,i,nt,
C[C@@H]1CN([C@@H](C)CO)C(=O)c2cc(NC(=O)CCC(F)(F)F)ccc2O[C@@H](C)CCCCO[C@@H]1CN(C)C(=O)c1ccncc1,nt,nt,nt,nt,nt,i,nt,
CCS(=O)(=O)NCC[C@H]1CC[C@@H](NC(=O)C2CCC2)[C@H](CO)O1,nt,nt,nt,nt,nt,i,nt,
CCOC(=O)c1ccc(N=Nc2c(C)[nH]n(-c3ccccc3)c2=O)cc1,i,i,i,i,i,i,nt,
O=C(CN1C(=O)c2ccccc2C1=O)c1ccc(F)cc1,i,i,i,i,i,i,nt,
COc1ccc(NS(=O)(=O)c2cc(OC)ccc2NC(=O)c2cc(C)oc2C)cc1,i,i,51,i,i,nt,61,Full FLuc ctr=48
Cc1cc(C)nc(N2C(=O)CC(C(=O)O)NC2=NCCc2c[nH]c3ccccc23)n1 (stereo not given),i,i,i,i,i,nt,nt,
O=c1cc(-c2cccc(F)c2)oc2ccccc12,nt,nt,nt,i,i,i,nt,
O=C(C[C@H]1C=C[C@@H](NC(=O)Nc2ccc(C(F)(F)F)cc2)[C@@H](CO)O1)NCc1cc(F)cc(F)c1,nt,nt,nt,nt,nt,i,nt,
COc1ccccc1/C=C/C1(C(=O)NC2CCCC2)CC(=O)N1c1ccc(F)cc1 (stereo not given),?,i,70,i,i,nt,89,Full FLuc ctr=49
Cc1ccc(C)c(N2CCN(c3ncccc3[N+](=O)[O-])CC2)c1,i,i,73,i,i,62,i,
CCC(=O)N1C[C@@H](C)[C@@H](OC)CN(C)C(=O)c2ccc(NC(=O)C3CC3)cc2OC[C@H]1C,nt,nt,nt,nt,nt,i,nt,
Cc1c(NC(=O)c2cc(-c3cccs3)nc3ccccc23)c(=O)n(-c2ccccc2)n1C,i,i,57,i,i,i,i,
CCCc1c(C(=O)N/N=C(\C)c2ccccc2O)nnn1-c1nonc1N,nt,nt,nt,nt,i,i,nt,
COc1ccc(-c2coc3cc4oc(=O)c5ccccc5c4cc23)cc1F,nt,i,75,i,i,i,55,Full FLuc ctr=58
COc1ccc(C2c3ccc4ccccc4c3Oc3ncn(CCCN(C)C)c(=N)c32)cc1 (stereo not given),105.1,111.6,100.3,i,i,i,100.2,Full FLuc ctr=51.2
CN(C)c1ccnc2sc(C(N)=O)c(N)c12,i,i,97,i,i,nt,81,Full FLuc ctr=i
Cc1cc2sc3ccc(C#CC4(O)CCCCC4)cc3c(=O)c2cc1C,i,i,94,nt,94,i,97,Full FLuc ctr=54

# Assay outcomes (PubChem)
